Measurements from PubChem BioAssay (EPA / NIEHS).
Where “and” joins values, the source holds several entries; their conditions need not be identical. Identical values can stand only once. Results filed as inconclusive are left out. Some compounds were tested as several samples or in several runs, with calls that do not always agree. Calls of active or inactive are those of the source. Rule for the calls: active = hit-call score of the fitted dose curve at least 0.9, where 1 is the maximum; inconclusive = response in the unintended direction; inactive = score below 0.9.

The compounds below were run against rat Gamma-Aminobutyric Acid Type A Receptor, Non-Selective (GABAR-NonSelective), Gabra1 (gene 29705) (UniProt P62813) (assay: NVS_LGIC_rGABAR_NonSelective: NovaScreen (NVS) Ligand-Gated Ion Channel Assay for rat Gamma-Aminobutyric Acid Type A Receptor, Non-Selective (GABAR-NonSelective) (AID 2283326)).
Sequence of rat Gamma-Aminobutyric Acid Type A Receptor, Non-Selective (GABAR-NonSelective), Gabra1 (gene 29705) (P62813 whole entry, looked up): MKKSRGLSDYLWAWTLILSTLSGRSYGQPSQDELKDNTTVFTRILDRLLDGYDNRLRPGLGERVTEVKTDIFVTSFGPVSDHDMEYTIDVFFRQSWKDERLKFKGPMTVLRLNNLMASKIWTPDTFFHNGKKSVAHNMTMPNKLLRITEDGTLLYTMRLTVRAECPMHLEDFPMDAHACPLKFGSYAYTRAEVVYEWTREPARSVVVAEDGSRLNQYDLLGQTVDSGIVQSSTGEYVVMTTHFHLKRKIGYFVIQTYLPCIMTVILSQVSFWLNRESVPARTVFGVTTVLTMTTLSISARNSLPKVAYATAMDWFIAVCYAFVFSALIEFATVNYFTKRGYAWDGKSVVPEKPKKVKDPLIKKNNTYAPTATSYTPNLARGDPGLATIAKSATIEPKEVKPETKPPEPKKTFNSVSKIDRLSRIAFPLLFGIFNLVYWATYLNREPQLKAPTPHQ
Summary of the method: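 Radioligand displacement on rat whole-brain extract, 1 h, filter scintillation readout; signal loss fitted versus DMSO. Primary screen in duplicate at 25 uM; hits (e.g. ≥30% inhibition) retested in concentration-response up to 50 uM.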

Compound | outcome
CCOC(=O)C(C)Oc1ccc(Oc2cnc3cc(Cl)ccc3n2)cc1 (stereo unspecified) | inactive
COC(=O)CSc1cc(N=c2sc(=O)n3n2CCCC3)c(F)cc1Cl | inactive
c1ccc(Nc2ccccc2)cc1 | inactive

Each compound was assayed against rat Glutamate, NMDA Agonist Site (GluNMDA), Grin1 (gene 24408) (UniProt P35439) (assay: NVS_LGIC_rGluNMDA_Agonist: NovaScreen (NVS) Ligand-Gated Ion Channel Assay for rat Glutamate, NMDA Agonist Site (GluNMDA) (AID 2283327)).
Method: NVS_LGIC_rGluNMDA_Agonist is a biochemical, single-readout assay that uses extracted gene-proteins from Rat forebrain membranes in a tissue-based cell-free assay. Measurements were taken 1 hour after chemical dosing in a 48-well plate.NVS_LGIC_rGluNMDA_Agonist is one of one assay component(s) measured or calculated from the NVS_LGIC_rGluNMDA_Agonist assay. It is designed to make measurements of radioligand binding, a form of binding reporter, as detected with scintillation counting signals by Filter-based radiodetection technology.Data from the assay component NVS_LGIC_rGluNMDA_Agonist was analyzed into 1 assay endpoint. This assay endpoint, NVS_LGIC_rGluNMDA_Agonist, was analyzed in the positive analysis fitting direction relative to DMSO as the negative control and baseline of activity. Using a type of binding reporter, gain-of-signal activity can be used to understand changes in the binding as they relate to the gene Grin1. Furthermore, this assay endpoint can be referred to as a primary readout, because the performed assay has only produced 1 assay endpoint. To generalize the intended target to other relatable targets, this assay endpoint is annotated to the ion channel intended target family, where the subfamily is ligand-gated ion channel.
(§1) Binding assays used specific radioligands (tritiated, iodinated) with non-radioactive competitive displacement ligands in agonist or antagonist protocols (as indicated) and various reference compounds and inhibitors to titrate specific binding to receptors and transporters. Most enzyme assays (CYPs, kinases, phosphatases, proteases, HDACs) used recombinant protein and specific substrates (fluorescence mostly, some colorimetric and radioactive) and inhibitors, followed by a biochemical separation of substrate and product. All assays for the biochemical HTS were initially run in duplicate at a single concentration (10 uM for CYP450 assays and 25 uM for all others). Assay-chemical combinations meeting a pre-defined threshold (e.g., 30% inhibition and other criteria defined below) were then run in singleton concentration-response format with maximum concentration of 20 uM for CYPs and 50 uM for all others. Each assay was run with positive and negative controls, and concurrent controls on every plate. The follow-up (secondary) screen tested active chemical-pairs in concentration series, as well as a few additional assays not tested in the primary screen, some selected negative inactives, and several cases re-run in the concentration series for confirmatory purposes.

Compound | outcome | AC50
S=C([S-])NCCNC(=S)[S-].[Mn+2] | inactive | 
CC(C)(C)[C@@H](O)[C@@H](Cc1ccc(Cl)cc1)n1cncn1 | inactive | 
CC(=O)S[C@@H]1CC2=CC(=O)CC[C@]2(C)[C@H]2CC[C@@]3(C)[C@@H](CC[C@@]34CCC(=O)O4)[C@H]12 | inactive | 
S=C(S)NCCNC(=S)S.[Mn+2].[S-]C([S-])=NCCN=C([S-])[S-].[Zn+2] | inactive | 
CC(C)(c1ccc(O)cc1)c1ccc(O)cc1 |  | 19.7 µM (active) and 25.4 µM (active) and 15 µM (active)

Each compound was assayed against rat Thyrotropin Releasing Hormone Receptor (TRH), Trhr (gene 25570) (UniProt Q01717) (assay: NVS_GPCR_rTRH: NovaScreen (NVS) G Protein-Coupled Receptor Assay for rat Thyrotropin Releasing Hormone Receptor (TRH) (AID 2283329);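 note: hit means lower bound tracer signal versus DMSO baseline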).
Sequence of rat Thyrotropin Releasing Hormone Receptor (TRH), Trhr (gene 25570) (Q01717 whole entry, looked up): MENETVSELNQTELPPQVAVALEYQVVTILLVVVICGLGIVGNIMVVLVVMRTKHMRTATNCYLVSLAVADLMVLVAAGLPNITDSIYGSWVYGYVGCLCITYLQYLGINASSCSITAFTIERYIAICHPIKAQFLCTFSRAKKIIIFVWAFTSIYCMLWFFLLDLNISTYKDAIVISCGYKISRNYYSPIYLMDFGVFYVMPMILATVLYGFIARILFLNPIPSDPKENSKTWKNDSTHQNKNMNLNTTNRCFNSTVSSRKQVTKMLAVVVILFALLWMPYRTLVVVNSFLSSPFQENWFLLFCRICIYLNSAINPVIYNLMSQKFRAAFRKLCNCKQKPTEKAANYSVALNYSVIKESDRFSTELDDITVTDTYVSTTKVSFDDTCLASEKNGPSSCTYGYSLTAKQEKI
Method: NVS_GPCR_rTRH is a biochemical, single-readout assay that uses extracted gene-proteins from Rat forebrain membranes in a tissue-based cell-free assay. Measurements were taken 4 hours after chemical dosing in a 48-well plate.NVS_GPCR_rTRH is one of one assay component(s) measured or calculated from the NVS_GPCR_rTRH assay. It is designed to make measurements of radioligand binding, a form of binding reporter, as detected with scintillation counting signals by Filter-based radiodetection technology.Data from the assay component NVS_GPCR_rTRH was analyzed into 1 assay endpoint. This assay endpoint, NVS_GPCR_rTRH, was analyzed in the positive analysis fitting direction relative to DMSO as the negative control and baseline of activity. Using a type of binding reporter, loss-of-signal activity can be used to understand changes in the binding as they relate to the gene Trhr. Furthermore, this assay endpoint can be referred to as a primary readout, because the performed assay has only produced 1 assay endpoint. To generalize the intended target to other relatable targets, this assay endpoint is annotated to the gpcr intended target family, where the subfamily is rhodopsin-like receptor.
as §1, with “Assay-chemical combinations meeting a pre-defined threshold (e.g., 30% inhibition and other criteria defined below) were then run in singleton concentration-response format with maximum concentration of 20 uM for CYPs and 50 uM for all others.” left out

Compound | AC50 | outcome
C=CCOC(Cn1ccnc1)c1ccc(Cl)cc1Cl (stereo unspecified) | 17 µM (active) | 
CCCCC(CC)CN1C(=O)C2C3C=CC(C3)C2C1=O (stereo unspecified) |  | inactive
O=C(c1ccccc1)C1CCCCC1 |  | inactive
C[C@]12CC[C@@H]3c4ccc(O)cc4C[C@@H](CCCCCCCCCS(=O)CCCC(F)(F)C(F)(F)F)[C@H]3[C@@H]1CC[C@@H]2O (stereo partly specified) |  | inactive
COC(=O)c1ccccc1S(=O)(=O)NC(=O)Nc1nc(OC(F)F)cc(OC(F)F)n1 |  | inactive
CC1(C)C(C=C(Cl)Cl)C1C(=O)OCc1cccc(Oc2ccccc2)c1 (stereo unspecified) |  | inactive
CC(=O)S[C@@H]1CC2=CC(=O)CC[C@]2(C)[C@H]2CC[C@@]3(C)[C@@H](CC[C@@]34CCC(=O)O4)[C@H]12 |  | inactive
O=C(c1ccc(O)cc1O)c1ccc(O)cc1O |  | inactive

The compounds below were run against human Androgen Receptor (AR), AR (gene 367) (UniProt P10275) (assay: NVS_NR_hAR: NovaScreen (NVS) Nuclear Receptor Binding Assay for human Androgen Receptor (AR) (AID 2283332)).
Sequence of human Androgen Receptor (AR), AR (gene 367) (P10275 whole entry, looked up): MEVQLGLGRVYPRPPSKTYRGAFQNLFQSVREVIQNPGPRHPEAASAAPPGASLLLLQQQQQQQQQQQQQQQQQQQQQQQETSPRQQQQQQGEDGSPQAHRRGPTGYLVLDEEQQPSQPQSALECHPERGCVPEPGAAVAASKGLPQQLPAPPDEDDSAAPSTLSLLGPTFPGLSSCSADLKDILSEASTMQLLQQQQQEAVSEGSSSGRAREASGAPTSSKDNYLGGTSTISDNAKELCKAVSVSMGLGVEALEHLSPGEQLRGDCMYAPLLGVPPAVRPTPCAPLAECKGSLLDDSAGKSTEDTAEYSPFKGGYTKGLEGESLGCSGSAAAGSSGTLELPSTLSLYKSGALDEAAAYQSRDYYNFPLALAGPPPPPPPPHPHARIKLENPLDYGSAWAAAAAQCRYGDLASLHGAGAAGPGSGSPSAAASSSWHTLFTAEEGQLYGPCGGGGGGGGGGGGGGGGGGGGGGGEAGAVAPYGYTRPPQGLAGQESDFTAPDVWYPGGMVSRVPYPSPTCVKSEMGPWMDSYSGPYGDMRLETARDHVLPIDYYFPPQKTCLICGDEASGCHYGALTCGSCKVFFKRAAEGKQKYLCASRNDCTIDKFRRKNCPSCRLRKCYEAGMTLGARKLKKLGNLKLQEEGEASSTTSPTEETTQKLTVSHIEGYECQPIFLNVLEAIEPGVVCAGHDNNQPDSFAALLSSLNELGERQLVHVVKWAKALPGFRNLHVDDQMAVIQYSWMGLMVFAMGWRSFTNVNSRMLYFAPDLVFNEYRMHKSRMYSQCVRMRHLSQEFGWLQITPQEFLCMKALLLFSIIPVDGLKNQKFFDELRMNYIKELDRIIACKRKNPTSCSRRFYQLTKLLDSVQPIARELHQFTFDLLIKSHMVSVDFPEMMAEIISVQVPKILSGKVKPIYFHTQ
Summary of the method: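 Actives from a duplicate 25 uM single-point screen went on to concentration series. Read-out after 20 h was scintillation counting of displaced radioligand in LnCAP extract, with DMSO as baseline.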

Compound | outcome | AC50
C[C@]12CC[C@@H]3c4ccc(O)cc4C[C@@H](CCCCCCCCCS(=O)CCCC(F)(F)C(F)(F)F)[C@H]3[C@@H]1CC[C@@H]2O (stereo partly specified) | inactive | 
CCCN(CCC)C(=O)SCC | inactive | 
O=C(c1ccc(O)cc1O)c1ccc(O)cc1O |  | 1.39 µM (active)
CC(C)(c1ccc(O)cc1)c1ccc(O)cc1 | inactive | 9.86 µM (active) [middle of 4 runs]
CSC(=O)c1cccc2nnsc12 | inactive | 

What follows are compounds tested against rat Peripheral-type Benzodiazepine Receptor (PBR), Tspo (gene 24230) (UniProt P16257) (assay: NVS_MP_rPBR: NovaScreen (NVS) Membrane Protein Assay for rat Peripheral-type Benzodiazepine Receptor (PBR) (AID 2283335)).
Sequence of rat Peripheral-type Benzodiazepine Receptor (PBR), Tspo (gene 24230) (P16257 whole entry, looked up): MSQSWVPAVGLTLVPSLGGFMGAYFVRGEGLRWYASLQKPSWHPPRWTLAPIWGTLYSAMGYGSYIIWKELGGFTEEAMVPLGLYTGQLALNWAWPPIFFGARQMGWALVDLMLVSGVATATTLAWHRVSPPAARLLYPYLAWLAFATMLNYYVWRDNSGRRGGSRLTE
Summary of the method: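 Rat kidney membranes; radioligand binding with displacement, filter-based scintillation counting, 1 h incubation. Primary screen in duplicate at 25 uM, actives followed in concentration series; loss of binding vs DMSO.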

Compound | AC50 | outcome
C=CCOC(Cn1ccnc1)c1ccc(Cl)cc1Cl (stereo unspecified) | 8.58 µM (active) | 
CCCCCOC(=O)COc1cc(N2C(=O)C3=C(CCCC3)C2=O)c(F)cc1Cl | 1.23 µM (active) | 
N[C@@H](Cc1cc(I)c(Oc2ccc(O)c(I)c2)c(I)c1)C(=O)O | 9.05 µM (active) and 6.01 µM (active) and 8.66 µM (active) | 
S=C([S-])NCCNC(=S)[S-].[Mn+2] | 15.3 µM (active) | 
CCCN(CCC)C(=O)SCC | 25 µM (active) | inactive
CC1(C)C(C=C(Cl)Cl)C1C(=O)OCc1cccc(Oc2ccccc2)c1 (stereo unspecified) |  | inactive
CCOC(=O)COc1cc(-n2ncc(C(F)(F)F)c(C)c2=O)c(F)cc1Cl | 0.806 µM (active) | 
COc1nc(C)nc(NC(=O)NS(=O)(=O)c2ccccc2OCCCl)n1 | 21.8 µM (active) and 9.77 µM (active) | 
CCCCOCCOCCOCc1cc2c(cc1CCC)OCO2 | 12.3 µM (active) | 
N#CSCSc1nc2ccccc2s1 | 11.1 µM (active) and 9.24 µM (active) | 
CCCCC(CC)COC(=O)c1ccccc1C(=O)O (stereo unspecified) |  | inactive
S=C(S)NCCNC(=S)S.[Mn+2].[S-]C([S-])=NCCN=C([S-])[S-].[Zn+2] |  | inactive
COC(=O)CSc1cc(N=c2sc(=O)n3n2CCCC3)c(F)cc1Cl |  | inactive
CCCCCCC(C)OC(=O)COc1nc(F)c(Cl)c(N)c1Cl (stereo unspecified) | 3.75 µM (active) | 
Oc1ccc(C(c2ccc(O)cc2)C(Cl)(Cl)Cl)cc1 | 4.65 µM (active) | 
CC(C)(c1ccc(O)cc1)c1ccc(O)cc1 | 6.73 µM (active) and 25 µM (active) | inactive
CCNc1nc(N)nc(Cl)n1 |  | inactive
